# Reference: paper PMC7862700, “An all-to-all approach to the identification of sequence-specific readers for epigenetic DNA modifications on cytosine”
# Assays:
# Test in all cases: DAPPL (digital affinity profiling via proximity ligation, sequencing); 10 mM Tris-HCl pH 7.5, 50 mM NaCl, 1 mM DTT, 4% glycerol, room temperature, 30 min; GST-TFs on glutathione beads, 16-mer random dsDNA library, 0.1% formaldehyde crosslink after washing; high values mean tight binding
# [1] = biological target: HSF1 (Homo sapiens, UniProt Q00613 1-529); details: protein: recombinant; tags: N-terminal GST; chain copies: 3; dsDNA, one strand shown
# HSF1, sequence (Q00613 whole entry, the tested form may be a part): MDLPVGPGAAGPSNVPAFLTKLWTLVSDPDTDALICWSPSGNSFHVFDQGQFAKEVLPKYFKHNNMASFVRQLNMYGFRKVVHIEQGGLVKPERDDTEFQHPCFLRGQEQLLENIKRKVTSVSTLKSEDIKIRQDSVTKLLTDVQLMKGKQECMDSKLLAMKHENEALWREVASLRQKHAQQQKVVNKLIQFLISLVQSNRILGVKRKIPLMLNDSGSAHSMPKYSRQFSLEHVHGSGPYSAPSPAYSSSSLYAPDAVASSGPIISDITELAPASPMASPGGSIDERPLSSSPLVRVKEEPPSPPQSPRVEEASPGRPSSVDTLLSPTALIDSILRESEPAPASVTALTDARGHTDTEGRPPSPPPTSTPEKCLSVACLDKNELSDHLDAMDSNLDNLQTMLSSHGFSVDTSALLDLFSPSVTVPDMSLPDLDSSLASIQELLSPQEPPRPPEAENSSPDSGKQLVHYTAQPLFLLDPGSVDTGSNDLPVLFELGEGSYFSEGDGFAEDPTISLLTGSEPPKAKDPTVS
# Procedure, shortened: (§1)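 Human transcription factors were made in yeast as GST fusions, captured on glutathione beads and barcoded with DNA. With a tag-only sample included, the pool was incubated with 200 nmole of a random double-stranded 16-mer DNA library in Tris/NaCl/DTT/glycerol buffer at room temperature for 30 min, then crosslinked with 0.1% formaldehyde after washing, ligated by proximity, amplified and sequenced. For binding signal, each hexamer's read frequency for a factor is divided by its frequency for the tag-only sample.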
# [2] = biological target: T1, ELK1 (Homo sapiens, UniProt P19419 1-428); details: protein: recombinant; tags: N-terminal GST; dsDNA, one strand shown
# T1 sequence: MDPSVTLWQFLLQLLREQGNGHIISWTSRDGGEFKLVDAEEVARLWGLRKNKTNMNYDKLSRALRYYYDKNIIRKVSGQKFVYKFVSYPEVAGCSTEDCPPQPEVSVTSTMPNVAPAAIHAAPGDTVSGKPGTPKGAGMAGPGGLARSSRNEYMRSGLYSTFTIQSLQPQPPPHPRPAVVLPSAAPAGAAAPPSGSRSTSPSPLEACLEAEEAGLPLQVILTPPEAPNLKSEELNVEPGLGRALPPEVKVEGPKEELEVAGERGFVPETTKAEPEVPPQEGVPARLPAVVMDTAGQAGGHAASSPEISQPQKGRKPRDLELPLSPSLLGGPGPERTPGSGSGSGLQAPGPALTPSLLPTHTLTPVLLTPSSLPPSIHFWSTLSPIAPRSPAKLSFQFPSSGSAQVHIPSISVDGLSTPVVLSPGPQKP
# Procedure, shortened: as §1
# [3] = biological target: T2, GABPA (Homo sapiens, UniProt Q06546 1-454); details: protein: recombinant; tags: N-terminal GST; dsDNA, one strand shown
# T2 sequence: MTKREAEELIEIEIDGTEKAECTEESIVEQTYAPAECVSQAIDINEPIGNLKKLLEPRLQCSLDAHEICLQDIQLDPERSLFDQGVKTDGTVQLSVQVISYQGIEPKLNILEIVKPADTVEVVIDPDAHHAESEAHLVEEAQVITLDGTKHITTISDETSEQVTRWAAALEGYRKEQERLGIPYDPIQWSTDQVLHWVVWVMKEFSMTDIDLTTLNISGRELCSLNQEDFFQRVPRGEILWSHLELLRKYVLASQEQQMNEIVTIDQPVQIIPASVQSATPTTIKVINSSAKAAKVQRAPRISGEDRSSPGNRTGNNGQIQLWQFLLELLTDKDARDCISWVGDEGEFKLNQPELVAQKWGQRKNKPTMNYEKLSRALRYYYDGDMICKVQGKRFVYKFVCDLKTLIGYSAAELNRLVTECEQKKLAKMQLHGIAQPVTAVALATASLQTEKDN
# Procedure, shortened: as §1
# [4] = biological target: ELF1 (Homo sapiens, UniProt P32519 1-619); details: protein: recombinant; tags: N-terminal GST; dsDNA, one strand shown
# ELF1, sequence (P32519 whole entry): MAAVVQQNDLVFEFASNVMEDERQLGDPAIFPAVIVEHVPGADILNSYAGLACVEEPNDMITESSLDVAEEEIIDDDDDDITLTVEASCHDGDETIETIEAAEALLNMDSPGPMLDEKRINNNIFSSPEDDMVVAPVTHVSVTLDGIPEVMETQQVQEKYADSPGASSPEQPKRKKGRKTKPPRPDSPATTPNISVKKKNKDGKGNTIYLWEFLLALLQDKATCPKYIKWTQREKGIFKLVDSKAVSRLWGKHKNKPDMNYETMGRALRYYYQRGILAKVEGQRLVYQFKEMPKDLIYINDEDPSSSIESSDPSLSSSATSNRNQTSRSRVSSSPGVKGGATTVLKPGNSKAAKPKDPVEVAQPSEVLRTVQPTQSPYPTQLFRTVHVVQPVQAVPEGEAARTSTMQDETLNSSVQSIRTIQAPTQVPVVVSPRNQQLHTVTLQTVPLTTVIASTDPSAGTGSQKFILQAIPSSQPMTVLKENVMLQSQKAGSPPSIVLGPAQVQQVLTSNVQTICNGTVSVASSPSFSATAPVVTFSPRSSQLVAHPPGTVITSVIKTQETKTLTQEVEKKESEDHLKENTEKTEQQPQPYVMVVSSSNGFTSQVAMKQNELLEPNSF
# Procedure, shortened: as §1
# [5] = biological target: T3, EHF (Homo sapiens, UniProt Q9NZC4 1-300); details: protein: recombinant; tags: N-terminal GST; dsDNA, one strand shown
# T3 sequence: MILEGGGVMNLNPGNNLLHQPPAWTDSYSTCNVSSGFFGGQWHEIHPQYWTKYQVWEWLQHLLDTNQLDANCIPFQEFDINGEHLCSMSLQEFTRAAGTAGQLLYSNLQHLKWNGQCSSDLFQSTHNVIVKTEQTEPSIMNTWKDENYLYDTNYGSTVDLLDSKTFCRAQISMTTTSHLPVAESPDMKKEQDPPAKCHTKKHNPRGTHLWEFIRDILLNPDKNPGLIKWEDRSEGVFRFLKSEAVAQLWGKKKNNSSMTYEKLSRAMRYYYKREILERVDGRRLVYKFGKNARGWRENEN
# Procedure, shortened: as §1
# [6] = biological target: SPIB (Homo sapiens, UniProt Q01892 1-262); details: protein: recombinant; tags: N-terminal GST; dsDNA, one strand shown
# SPIB, sequence (Q01892 whole entry): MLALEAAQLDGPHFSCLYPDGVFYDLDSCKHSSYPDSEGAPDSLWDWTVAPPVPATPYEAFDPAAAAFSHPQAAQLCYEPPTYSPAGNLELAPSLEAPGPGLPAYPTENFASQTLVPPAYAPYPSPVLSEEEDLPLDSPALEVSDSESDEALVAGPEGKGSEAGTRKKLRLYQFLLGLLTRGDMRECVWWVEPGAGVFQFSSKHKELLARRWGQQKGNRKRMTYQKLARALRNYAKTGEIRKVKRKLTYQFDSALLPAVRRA
# Procedure, shortened: as §1
# [7] = biological target: T4, ELK3 (Homo sapiens, UniProt P41970 1-407); details: protein: recombinant; tags: N-terminal GST; dsDNA, one strand shown
# T4 sequence: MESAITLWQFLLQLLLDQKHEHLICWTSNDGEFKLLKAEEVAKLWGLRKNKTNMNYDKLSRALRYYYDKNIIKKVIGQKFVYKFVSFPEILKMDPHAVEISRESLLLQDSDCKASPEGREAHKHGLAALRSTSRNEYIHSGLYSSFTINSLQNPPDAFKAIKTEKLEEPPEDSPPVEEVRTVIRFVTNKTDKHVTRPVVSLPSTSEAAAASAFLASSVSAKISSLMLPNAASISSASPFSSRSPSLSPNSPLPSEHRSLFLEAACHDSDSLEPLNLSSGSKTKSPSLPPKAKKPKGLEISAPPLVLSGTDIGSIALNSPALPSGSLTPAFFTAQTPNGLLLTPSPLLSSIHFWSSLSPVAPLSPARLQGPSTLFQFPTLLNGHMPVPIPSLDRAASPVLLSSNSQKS
# Procedure, shortened: as §1
# [8] = biological target: T5, SPIC (Homo sapiens, UniProt Q8N5J4 1-248); details: protein: recombinant; tags: N-terminal GST; dsDNA, one strand shown
# T5 sequence: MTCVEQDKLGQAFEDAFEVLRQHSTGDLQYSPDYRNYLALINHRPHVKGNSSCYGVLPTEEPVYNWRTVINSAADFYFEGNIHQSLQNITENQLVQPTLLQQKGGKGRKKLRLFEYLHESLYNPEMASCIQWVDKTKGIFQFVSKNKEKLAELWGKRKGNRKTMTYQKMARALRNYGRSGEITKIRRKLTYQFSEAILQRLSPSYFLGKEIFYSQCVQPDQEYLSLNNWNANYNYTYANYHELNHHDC
# Procedure, shortened: as §1
# [9] = biological target: ELF4 (Homo sapiens, UniProt Q99607 1-663); details: protein: recombinant; tags: N-terminal GST; dsDNA, one strand shown
# ELF4, sequence (Q99607 whole entry): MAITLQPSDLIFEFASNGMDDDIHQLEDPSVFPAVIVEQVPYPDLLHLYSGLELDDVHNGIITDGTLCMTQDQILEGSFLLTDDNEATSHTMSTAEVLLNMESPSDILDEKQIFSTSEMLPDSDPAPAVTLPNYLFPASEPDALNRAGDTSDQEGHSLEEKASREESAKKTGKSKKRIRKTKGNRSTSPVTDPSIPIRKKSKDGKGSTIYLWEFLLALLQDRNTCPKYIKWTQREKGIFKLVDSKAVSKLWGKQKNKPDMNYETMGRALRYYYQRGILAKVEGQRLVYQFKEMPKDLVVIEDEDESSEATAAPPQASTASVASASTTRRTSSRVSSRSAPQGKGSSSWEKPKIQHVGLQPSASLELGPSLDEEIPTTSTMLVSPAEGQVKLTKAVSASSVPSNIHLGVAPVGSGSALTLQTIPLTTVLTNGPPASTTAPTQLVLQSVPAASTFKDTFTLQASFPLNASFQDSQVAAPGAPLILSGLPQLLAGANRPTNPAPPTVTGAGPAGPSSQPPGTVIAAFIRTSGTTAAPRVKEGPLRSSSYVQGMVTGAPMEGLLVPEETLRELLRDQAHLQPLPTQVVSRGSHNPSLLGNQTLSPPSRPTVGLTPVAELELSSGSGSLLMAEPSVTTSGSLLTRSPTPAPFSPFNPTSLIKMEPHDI
# Procedure, shortened: as §1
# [10] = biological target: T6, ELF3 (Homo sapiens, UniProt P78545 1-371); details: protein: recombinant; tags: N-terminal GST; dsDNA, one strand shown
# T6 sequence: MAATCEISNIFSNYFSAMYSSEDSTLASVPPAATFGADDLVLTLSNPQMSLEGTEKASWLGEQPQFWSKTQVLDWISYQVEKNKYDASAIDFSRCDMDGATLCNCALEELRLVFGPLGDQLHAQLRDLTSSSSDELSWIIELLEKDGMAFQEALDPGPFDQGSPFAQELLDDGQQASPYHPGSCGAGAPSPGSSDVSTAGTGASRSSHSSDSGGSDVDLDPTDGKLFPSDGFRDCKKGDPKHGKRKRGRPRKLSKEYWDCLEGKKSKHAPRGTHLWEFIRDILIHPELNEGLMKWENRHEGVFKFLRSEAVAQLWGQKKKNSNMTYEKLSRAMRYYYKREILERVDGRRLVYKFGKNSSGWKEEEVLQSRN
# Procedure, shortened: as §1
# [11] = biological target: T7, ERF (Homo sapiens, UniProt P50548 1-548); details: protein: recombinant; tags: N-terminal GST; dsDNA, one strand shown
# T7 sequence: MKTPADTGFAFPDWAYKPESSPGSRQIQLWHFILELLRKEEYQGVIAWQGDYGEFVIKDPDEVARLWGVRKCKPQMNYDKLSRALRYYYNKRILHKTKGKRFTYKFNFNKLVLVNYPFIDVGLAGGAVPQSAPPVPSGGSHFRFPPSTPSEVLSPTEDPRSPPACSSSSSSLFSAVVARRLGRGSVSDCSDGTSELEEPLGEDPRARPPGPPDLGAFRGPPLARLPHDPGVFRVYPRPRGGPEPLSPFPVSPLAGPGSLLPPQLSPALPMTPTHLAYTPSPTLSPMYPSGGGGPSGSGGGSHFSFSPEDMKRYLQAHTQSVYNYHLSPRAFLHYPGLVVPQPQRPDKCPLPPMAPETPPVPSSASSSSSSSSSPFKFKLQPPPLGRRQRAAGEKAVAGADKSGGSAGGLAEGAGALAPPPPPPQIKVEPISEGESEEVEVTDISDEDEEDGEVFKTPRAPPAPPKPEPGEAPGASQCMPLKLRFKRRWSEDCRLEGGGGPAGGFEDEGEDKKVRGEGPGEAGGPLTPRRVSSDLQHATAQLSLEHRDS
# Procedure, shortened: as §1
# [12] = biological target: T8, ETS2 (Homo sapiens, UniProt P15036 1-469); details: protein: recombinant; tags: N-terminal GST; dsDNA, one strand shown
# T8 sequence: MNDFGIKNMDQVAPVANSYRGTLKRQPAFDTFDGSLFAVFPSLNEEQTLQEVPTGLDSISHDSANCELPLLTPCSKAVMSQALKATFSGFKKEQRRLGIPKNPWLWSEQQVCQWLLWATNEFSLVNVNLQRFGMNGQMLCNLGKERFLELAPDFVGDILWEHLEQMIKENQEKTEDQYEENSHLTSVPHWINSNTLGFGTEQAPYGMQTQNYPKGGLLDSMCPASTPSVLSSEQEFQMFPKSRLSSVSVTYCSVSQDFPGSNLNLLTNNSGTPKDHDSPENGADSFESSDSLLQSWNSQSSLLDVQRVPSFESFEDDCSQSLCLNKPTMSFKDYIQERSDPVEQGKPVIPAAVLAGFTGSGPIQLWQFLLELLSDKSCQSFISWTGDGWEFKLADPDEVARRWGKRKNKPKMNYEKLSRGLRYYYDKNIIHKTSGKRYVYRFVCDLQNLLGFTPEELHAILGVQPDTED
# Procedure, shortened: as §1
sequence,measurement,setting,value
GATCGA,binding signal,[1],"1.07 fold enrichment (6-mer frequency, TF over GST control)"
GCCGAA,binding signal,[2],"1 fold enrichment (6-mer frequency, TF over GST control)"
same,binding signal,[3],"1.02 fold enrichment (6-mer frequency, TF over GST control)"
same,binding signal,[4],"1.01 fold enrichment (6-mer frequency, TF over GST control)"
same,binding signal,[5],"1.03 fold enrichment (6-mer frequency, TF over GST control)"
same,binding signal,[6],"1.02 fold enrichment (6-mer frequency, TF over GST control)"
same,binding signal,[7],"1.06 fold enrichment (6-mer frequency, TF over GST control)"
same,binding signal,[1],"1.14 fold enrichment (6-mer frequency, TF over GST control)"
same,binding signal,[8],"1.09 fold enrichment (6-mer frequency, TF over GST control)"
same,binding signal,[9],"1.06 fold enrichment (6-mer frequency, TF over GST control)"
same,binding signal,[10],"1.02 fold enrichment (6-mer frequency, TF over GST control)"
same,binding signal,[11],"1.05 fold enrichment (6-mer frequency, TF over GST control)"
same,binding signal,[12],"1.04 fold enrichment (6-mer frequency, TF over GST control)"
GGGAAT,binding signal,[1],"1.09 fold enrichment (6-mer frequency, TF over GST control)"
